Data on 51 molecules can be found in PubChem BioAssay AID1347077 (National Center for Advancing Translational Sciences (NCATS), 2019).

Hit rate of the full screen: of about 44,000 compounds, fewer than 10 were called active. Only a sample is shown. Unmarked numbers belong to inactive results. Calls follow the shape of the dose curve; as a rule, active = well fitted activation curve with a large enough effect; inconclusive = small, poorly fitted or top-dose-only effect, or another doubt; inactive = no such curve, though single readings can be large or run the other way.

Beta-2 adrenergic receptor (Homo sapiens), sequence (P07550 whole entry, looked up): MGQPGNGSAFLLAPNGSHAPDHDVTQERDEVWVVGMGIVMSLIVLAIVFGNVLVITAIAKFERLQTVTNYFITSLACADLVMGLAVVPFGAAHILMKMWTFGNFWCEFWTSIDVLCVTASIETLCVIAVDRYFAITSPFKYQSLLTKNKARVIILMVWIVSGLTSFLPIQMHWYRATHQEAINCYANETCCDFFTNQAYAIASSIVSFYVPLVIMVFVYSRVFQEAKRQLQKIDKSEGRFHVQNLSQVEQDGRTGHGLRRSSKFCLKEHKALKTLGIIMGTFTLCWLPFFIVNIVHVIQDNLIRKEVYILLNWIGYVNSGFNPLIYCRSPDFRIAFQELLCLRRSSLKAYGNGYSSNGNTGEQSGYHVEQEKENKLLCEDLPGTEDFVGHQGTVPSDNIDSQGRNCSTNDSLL

In the test the target is Beta-2 adrenergic receptor (Homo sapiens) (UniProt P07550). Nature of the test: qHTS assay of beta-arrestin-biased ligands of beta2-adrenergic receptor: NCGC Sytravon Library Screen.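 Also: 0% = DMSO and full agonism = EC100 isoproterenol or metaproterenol.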 The settings on record: HTLA Tango cells, beta-arrestin recruitment, luciferase luminescence, 18 h; series mostly up to 46.1 µM; activation: at the top concentration. An excerpt:
The concept of biased agonism is an emerging concept of molecular pharmacology which proposes that seven transmembrane receptors (7TMRs) or G protein-coupled receptors (GPCRs), exist in multiple signaling conformations and complexes and that ligands (either agonists or antagonists) can induce signaling biased responses for distinct signal transduction cascades. […] Furthermore, accumulating evidence over the last decade has drawn attention to a novel function of beta-arrestins as signal transducers that scaffold various signaling molecules upon activation of 7TMRs. […] This beta-arrestin-biased signaling presumably leads to distinct physiological outcomes from those by G protein activation. Additionally, the active receptor conformations which prefer on this beta-arrestin signaling are likely different from those activating G protein signaling. […] The goal of this screening project will be to discover and optimize novel beta-arrestin-biased ligands for beta2-AR signaling. A luminescent cell-based assay for beta2-AR-mediated agonism, known as the Tango assay, has been validated in which ligand binding of a recombinant beta2-AR and subsequent recruitment of a recombinant beta-arrestin lead to the release of the transcriptional activator tTA, which upregulates transcription of a tTA-responsive luciferase gene. […] Compounds from the NCGC Sytravon Library collection were screened as a concentration-titration series that ranged from 46 microM to 0.6 nM. NIH Molecular Libraries Probe Production Network [MLPCN] NIH Chemical Genomics Center [NCGC] MLPCN Grant: Fast-track/HHSN271700800025C PI: Bryan Roth and Bob Lefkowitz
Tango cells were dispensed into white, solid, tissue-culture-treated 1536-well plates at 1500 cells/well in DMEM, containing 1% fetal bovine serum (FBS). Then, 23 nL of compounds or DMSO were delivered to each well using a pin tool. Plates were incubated at 37 degrees C, 5% CO2 for 18 hr. Then 2.5 uL luminescent substrate mix (in-house prepared: 150 mM Tris-Cl, pH 7.6, 3 mM MgCl2, 1% Triton X-100, 5 mM DTT, 0.5 mM CoA, 0.15 mM ATP, 0.44 mM D-luciferin, final concentrations) was added to each well. Plates were then incubated for 15 minutes at room temperature, and subsequently measured on a ViewLux plate reader for luminescent signal using a clear filter with a 10 second exposure and 2x binning. The %Activity was determined from the corrected luminescence values. […] Concentration-response curves were fitted to the signals arising from the resulting luminescence. The concentration-effect curves were then classified based on curve quality (r2), response magnitude and degree of measured activity, and compounds were subsequently categorized based on their curve class.
Take `CCOc1ccc(CNC(=O)c2cc(=O)[nH]c3ccc(S(=O)(=O)N4CCCCC4)cc23)cc1`: the “activation” value is -0.314%.

`O=C(CC(NCc1cccnc1)C(=O)O)Nc1ccc(O)cc1` (stereo unspecified): the “activation” value was 0.126%. In the case of `CCc1nc2onc(C)c2c(=O)n1CC(=O)O`, the “activation” value is -1.3%.

Turning to `CCCCc1nn2c(=O)cc(COC(=O)c3cccc(NC(=O)COc4ccccc4)c3)nc2s1`, the “activation” value was 0.38%.

Regarding `COc1ccccc1C(=O)OCc1cc(=O)n2nc(-c3cccs3)sc2n1`, the “activation” value was -0.913%. Consider `CCOc1ccccc1CNC(=O)Nc1cn(CC(C)C)c(=O)c2ccccc12`, for which the “activation” value was 0.473%. In the case of `CC(=O)Nc1cc(C(=O)NCc2ccc(F)cc2Cl)ccc1Sc1ccc(Cl)cc1`, the “activation” value is 0.0643%. Then `O=S(=O)(c1ccc(Cl)cc1)c1nnn2c1nc(NC1CCCC1)c1sccc12`, with 3.34%. On to `CC(C)(C)c1ccc(C(=O)NCC(c2ccco2)S(=O)(=O)c2ccc(F)cc2)cc1` (stereo unspecified), for which the “activation” value is -0.628%. Consider `COc1ccc(CCNc2nc(-c3ccc(Cl)cc3)cc(C(F)(F)F)n2)cc1OC`, for which the “activation” value was 0.359%. Take `CCOc1ccc(Nc2ncnc3scc(-c4ccc(OC)cc4)c23)cc1`: the “activation” value was 0.966%. With `Cc1cccc(NC(=O)CSc2nnc(CNC(=O)c3cccc(C)c3)n2-c2ccccc2)c1`, the “activation” value is 0.652%. On to `Cc1c(C(=O)NCc2ccccc2Br)oc2ccc3c(c12)C(=O)CC(C)(C)O3`, for which the “activation” value is 0.769%. As for `O=c1c(NCc2cccs2)nccn1-c1ccccc1`, the “activation” value is -0.476%. For `COc1ccccc1Nc1c2c(nc3ccc(NC(=O)/C=C/c4cc(OC)c(OC)c(OC)c4)cc13)CCCC2` the value was -0.0014%. `CC(=O)N1CCc2cc(Br)cc(S(=O)(=O)CCC(=O)NCCc3ccc(Cl)cc3)c21`: the “activation” value is -1.89%. For `Cc1ccccc1CNC(=O)C1CCCN(S(=O)(=O)N(C)c2ccc(F)cc2)C1` (stereo unspecified) the value was -0.584%. `CCOc1cccc(CNC(=O)c2ccc(N3CCCC3)c(NC(=O)Nc3ccccc3CC)c2)c1`: the “activation” value was 0.0293%. As to `Cc1ccc(CN2CCC(CNC(=O)c3cnn(-c4ccccc4Cl)c3C3CCN(C(=O)OC(C)(C)C)CC3)CC2)cc1`, the “activation” value was -0.282%.

For `COc1cc(OC)c(NC(=O)Cc2ccc(-n3c(C)nc4cccnc43)cc2)cc1Cl`, the “activation” value is 0.0247%. Regarding `COc1ccc2c(c1)c(N1CCCC1=O)c(C(=O)Nc1ccc(OC)c(Cl)c1)n2C`, the “activation” value was 1.84%.

For `O=C(CC1N=C2c3ccccc3N=C(SCc3ccc(F)cc3)N2C1=O)NCc1cccs1` (stereo unspecified), the “activation” value is 10.6%.

Take `CCOc1ccc(C(=O)c2cn(Cc3ccc(F)cc3)c3ccc(F)cc3c2=O)cc1`: the “activation” value is -0.931%.

As for `COc1ccccc1CNC(=O)CCn1c(=O)c2ccccc2n(CC(=O)Nc2ccc(Br)cc2F)c1=O`, the “activation” value is -1.31%. With `CCOc1ccc(N(CC)S(=O)(=O)N2CCCC(C(=O)NCc3ccc(Cl)cc3)C2)cc1` (stereo unspecified), the “activation” value is 2.98%. For `COC(=O)c1cc(S(=O)(=O)N2CCN(c3cc(Cl)ccc3C)CC2)c[nH]1`, the “activation” value is 0.398%. Regarding `Cc1ccc(Cl)cc1NC(=O)CSc1nc2ccccc2nc1Cc1ccccc1`, the “activation” value is -0.671%. For `COC(=O)c1ccc2c(c1)N(CC(=O)Nc1ccc(C)c(C)c1)C(=O)c1ccccc1S2`, the “activation” value is 0.0004%.

Take `CCc1ccccc1NC(=O)CSc1nnc(-c2ccccc2)c(-c2ccccc2)n1`: the “activation” value was 0.425%. For `COc1ccc(-c2c(C)c3ccc(O)c(CN4CCN(C)CC4)c3oc2=O)cc1OC`, the “activation” value was 0.151%. On to `CCOC(=O)c1ccc2c(c1)N(Cc1cccc(OC)c1)C(=O)c1ccccc1S2(=O)=O`, for which the “activation” value was -1.14%. For the molecule `CCN(Cc1ccccc1)Cc1c(O)ccc2c(=O)c(-c3ccc(Cl)cc3Cl)coc12`, the “activation” value is 0.878%.

On to `COC(=O)c1ccc(Cn2c(SCC(=O)N(C)c3ccccc3)nc3ccccc32)cc1`, for which the “activation” value was 0.519%. With `Cc1ccc(CNC(=O)CCNS(=O)(=O)c2ccc3c(c2)oc(=O)n3C)cc1`, the “activation” value was 0.362%. As to `CSc1ccc(CCNC(=O)c2cc(C)nc3c2c(C)nn3-c2cccc(F)c2)cc1`, the “activation” value was 1.93%. `COc1cc(NC(=O)c2cc3ccc4cccnc4c3[nH]2)cc(OC)c1OC`: the “activation” value was 1.03%. Take `CCCCCn1c(=O)[nH]c2cc(C(=O)Nc3ccc(F)cc3)ccc2c1=O`: the “activation” value was 0.0091%. For `Cc1ccc(NC(=O)Nc2sc3nc4n(c(=O)c3c2C)CCC(C)CC4)c(Cl)c1` (stereo unspecified) the value was 0.293%; for `Cc1ccc(-n2ncc(C(=O)N(C)Cc3ccccc3)c2-n2cccc2)cc1`, -1.39%. For `COc1ccccc1NC(=O)C1=C(C)Nc2ncnn2C1c1sccc1C` (stereo unspecified), the “activation” value is -0.49%.

For `Cc1ccc(CNC(=O)CCC(=O)N2CC(C)Sc3ccccc32)cc1` (stereo unspecified), the “activation” value is -0.354%. Regarding `COc1ccccc1N1CCN(CCCNC(=O)c2cnn(-c3ccccc3Cl)c2C2CCN(C(=O)OC(C)(C)C)CC2)CC1`, the “activation” value is 0.105%. Then `Cc1ccc(Cl)cc1NC(=O)C(C)n1nnc2sc(-c3ccccc3)cc2c1=O` (stereo unspecified), with -0.567%.

`Cc1ccc(Cl)cc1NC(=O)Cc1ccc(-n2c(C)nc3cccnc32)cc1`: the “activation” value is 1.55%. For `Cc1cc2c(cc3c(SCc4nc(-c5ccccc5)oc4C)nnc(C)n32)o1` the value was -0.472%; for `Cc1ccc(-c2nn3c(=O)cc(CN4CCN(C(=O)Nc5cccc(C(F)(F)F)c5)CC4)nc3s2)cc1`, -0.373%; for `Cc1ccccc1NC(=O)Cn1c(=O)n(CCc2ccccc2)c(=O)c2ccccc21`, -2.33%. For `CCCn1c2ccccc2c2cnn(CC(=O)N(CC)c3cc(C)ccc3C)c(=O)c21`, the “activation” value was 0.931%. Then `O=C(COc1ccc(Cl)cc1)Nc1ccccc1OCc1cc(=O)n2ccccc2n1`, with -0.53%; and `CCc1ccccc1NC(=O)CCOc1ccccc1`, with -1.06%; and `CCC(C(=O)Nc1cc(OC)ccc1OC)n1c(=O)c(C(F)(F)F)nc2ccccc21` (stereo unspecified), with 0.639%.
